# Screens: PubChem, National Center for Advancing Translational Sciences (NCATS)
# Only some compounds are listed: those with a hit (about 19% of all), similar ones and a draw of the others.
# HT1080-NT tox: kills 2HG-producing HT-1080-NT fibrosarcoma cells; HT-1080-NT fibrosarcoma viability, CellTiter-Glo ATP luminescence, 48 h; 1.6% of 360,000 active; Potency, µM (highest dose often 46.1 µM), inactives show top-dose activity, negative = less viability, most hits filed as cytotoxic;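 note: NT is the 2HG producing partner of a matched IDH1 knockdown line; potency is the fitted concentration of half-maximal effect; 0% = DMSO-treated cells and -100% = media-only wells without cells; nearly all actives have a fitted effect of over 55% in size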
#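 HT-1080-NT fibrosarcoma cells (2HG-overproducing), 750 cells/well in RPMI with 5% FBS, dosed after 2 h and incubated 48 h at 37C. CellTiter-Glo luminescence normalized to DMSO and no-cell wells; concentration-response curves fitted and classed.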
# IL-1B inflam inh: inhibitors of inflammasome signaling (IL-1 beta secretion); activity change, % at 57.5 µM; THP-1 LPS/ATP IL-1B secretion, AlphaLISA, 16 h; active compounds read low; 4.7% of 360,000 active; in the data active = activity change below about -50%; inconclusive = mostly about -30% to -49%
#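 Secreted IL-1B measured by AlphaLISA bead assay after 16 h compound exposure of THP-1 cells; compounds (final up to 57.5 uM) added 1 h before LPS (250 ng/mL) and ATP (1.25 mM) stimulation; lower signal means less secretion.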
# TDP1 cell noCPT: qHTS for Inhibitors of human tyrosyl-DNA phosphodiesterase 1 (TDP1): qHTS in cells in absence of CPT; Potency, µM (series often up to 46.2 µM), inactives show at the top dose activity change, negative = growth inhibition, usual class: inhibitors; AID 686978, 2013; DT40 Tdp1-/- hTDP1 cells, no CPT, ATP luminescence, 48 h; 15% of 420,000 active; note: potency is the fitted concentration of half-maximal effect; nearly all actives have a fitted effect of over 55% in size
#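 Luminescent ATP content (CellTiter-Glo) served as the growth readout. Knockout chicken DT40 cells expressing human TDP1 were exposed to compounds without camptothecin for a minimum 48 hr at 37 °C.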
# DT40 TDP1 CPT: growth inhibition of DT40 Tdp1-/-;hTDP1 cells with camptothecin (screen for TDP1 inhibitors); chicken DT40 Tdp1-/-;hTDP1 cells + 20 nM CPT, ATP luminescence, 48 h; 12% of 420,000 active; Potency, µM (top dose mostly 46.2 µM), for inactives: at the top dose activity change, negative = growth inhibition, actives largely listed as inhibitors; note: potency is the fitted concentration of half-maximal effect; nearly all actives have a fitted effect of over 55% in size
#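 Chicken DT40 Tdp1-/- cells complemented with human TDP1, 400 cells/well, exposed to compounds plus 20 nM camptothecin for at least 48 h at 37 C; viability read as ATP content by CellTiter-Glo luminescence.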
# HT1080 IDH1KD tx: toxicity to HT-1080 IDH1 knockdown cells (counter line) | 2% of 360,000 active | AID 686971 | Potency, µM (highest dose often 46.1 µM), inactives show top-dose activity, negative = toxicity, most hits filed as cytotoxic | HT-1080 IDH1 knockdown viability, ATP luminescence, 48 h;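 note: potency is the fitted concentration of half-maximal effect; 0% = DMSO wells and -100% = cell-free medium wells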
#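 Knockdown cells (IDH1KD HT-1080) received compounds 2 h after plating at 750 cells/well and were kept 48 h at 37 °C in 5% FBS RPMI. A CellTiter-Glo luminescence read gave % activity for curve fitting.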
# Starred values were filed as active, the others as inactive; ? = inconclusive; · = no result given; [ ] = remark or other dose. Unless noted, calls come from the whole dose curve; as a rule, active = well fitted curve in the direction sought with a large enough effect; inconclusive = small, poorly fitted or top-dose-only effect, or another doubt; inactive = no such curve, though single readings can be large; an effect the other way counts as inactive or inconclusive. Unless noted, % is set by controls: 0 for no effect and ±100 for the full control effect.
SMILES,HT1080-NT tox,IL-1B inflam inh,TDP1 cell noCPT,DT40 TDP1 CPT,HT1080 IDH1KD tx
CCOc1ccc(OCC)c(NC(=O)CN2CCN(CC(=O)NC(C)C)CC2)c1,3.3%,1.2,?,14.6µM*,1.8%
COc1ccc2[nH]c3c(c2c1)CCN1C(=O)C(CC(=O)NCCCn2ccnc2)C[C@H](C(=O)N(C(C)C)C(C)C)[C@@]31C (stereo partly drawn),6.2%,-18.6,-15.6%,-10.9%,1.3%
COc1cc(OC)c(OC)cc1/C=C/c1cc[n+](C)c2ccccc12,·,·,2µM*,3.98µM*,·
CCOC(=O)N1CCN(C(=S)Nc2ccc(C)cc2)CC1,9.7%,-7.9,-6.6%,-15.6%,13.4%
O=C(/C=C1\NC2(CCCC2)Cc2ccccc21)C(=O)N/N=C/c1ccccc1O,23.1µM*,53.7,2.06µM*,3.66µM*,?
O=C(Nc1nc2c(F)cccc2s1)C1CC1,13.3%,21.7,-12.0%,-6.4%,-0.8%
CC(C)n1c(SCC(=O)N2c3ccccc3Sc3ccccc32)nc2c1c(=O)n(C)c(=O)n2C,-6.2%,-28.4,16.4µM*,20.6µM*,10.1%
Cc1cccc(N2CCN(C(=O)CC(NC(=O)c3ccccc3Cl)c3ccccc3)CC2)c1C (stereo not drawn),-17.2%,-4.4,?,18.4µM*,-15.7%
COc1ccccc1N1CCN(CC(=O)Nc2ccc(Cl)c(C(F)(F)F)c2)CC1,-25.6%,-10.4,?,20.6µM*,?
OCC1OC(Oc2c[nH]c3ccccc23)C(O)C(O)C1O (stereo not drawn),20.6%,34.0,-18.7%,-9.1%,5.5%
Cc1cccc(NC(=O)COc2ccc(/C=C\c3[nH]c(=O)[nH]c(=O)c3[N+](=O)[O-])cc2)c1,20.1%,11.0,-25.7%,10.2%,9.4%
O=C(c1ccco1)N1CCC[C@@]2(CCN(Cc3ccccc3)C2)C1,·,·,-11.2%,-2.2%,·
NCCCNc1ccc([N+](=O)[O-])cc1C(F)(F)F,-0.1%,-50.5*,13µM*,-5.9%,-2.0%
CCOc1ccc(CNC(=O)C2Cc3ccccc3N2C(=O)CC)cc1 (stereo not drawn),·,·,-25.6%,-24.3%,·
O=C(COC(=O)CCN1C(=O)C2CC=CCC2C1=O)Nc1ccc(Cl)cc1F (stereo not drawn),10.9%[9.24 µM],5.3,21.6%,-18.8%,9.2%
Cc1ccc2c(c1)C(=C(C#N)C#N)C(=O)N2CCN1CCCCC1,6.0%,-9.8,18.4µM*,23.1µM*,10.3%
CSc1ccccc1OC1CCN(Cc2ccccc2)CC1,?,-82.1*,?,-10.3%,?
Cc1ccccc1CN1C(=O)C2(OCCCO2)c2ccccc21,0.8%,-8.3,?,11.2µM*,-27.1%
Cc1cc(C(=O)C(=O)N(C)C)c(C)n1-c1ccc(Cl)c(Cl)c1,4.0%,6.0,20.6µM*,?,1.9%
CC(C)c1ccc(NC(=O)[C@H](NC(=O)[C@@H]2Cc3ccccc3CN2)c2ccccc2)cc1,?,-15.5,?,?,?
C=CCn1c(NC(=O)c2ccc(C)cc2)nc2ccccc21,1.8%,21.1,?,?,4.5%
Cc1cn([C@H]2C[C@H](N=[N+]=[N-])[C@@H](CO)O2)c(=O)[nH]c1=O,21.4%,82.7,7.5µM*,21.1µM*,0.8%
COc1cc(-c2noc(-c3cc(C(C)C)[nH]n3)n2)cc(OC)c1OC,·,·,20.6µM*,?,·
CCOc1ccc(C(=O)c2cn(CC(=O)Nc3cccc(OC)c3)c3cc4c(cc3c2=O)OCCO4)cc1,·,·,?,-26.2%,·
Cc1c(C(=O)NCCc2ccc(Cl)cc2)cccc1-n1cnc2cccnc21,·,·,13µM*,14.6µM*,·
SMILES,HT1080-NT tox,IL-1B inflam inh,TDP1 cell noCPT,DT40 TDP1 CPT,HT1080 IDH1KD tx
COc1ccc(C(=O)Oc2cc(-c3ccc(OC)c(OC)c3)cc(=O)c3c(C)oc(C)c23)cc1,·,·,18.4µM*,?,·
O=c1cc(N2CCCC2)c2ccccc2o1,-1.3%,-8.8,-2.1%,8.7%,10.1%
COc1ccccc1N1CCN(C(=O)c2ccc3c(=O)n(Cc4ccc5c(c4)OCO5)c(=O)[nH]c3c2)CC1,-23.5%,?,18.4µM*,16.4µM*,-20.4%
O=[N+]([O-])/C=C/c1cn(Cc2ccccc2)c2ccccc12,?,-69.9*,11.6µM*,18.4µM*,?
COCCN1C(=O)CCC1(C)c1nnnn1Cc1ccccc1 (stereo not drawn),17.6%,0.0,-3.7%,-2.9%,6.6%
CC(C)(C)c1ccc(-c2noc(CCC(N)=O)n2)cc1,0.3%,14.0,?,-21.3%,8.6%
CN(C)C1=NCCN1CCc1cccc(F)c1,-7.3%,8.3,2.6%,-1.0%,-5.5%
COc1cccc(C2=Cc3ccc(F)cc3C(CC(C)=O)N2c2ccc(-c3cncnc3)cc2)c1 (stereo not drawn),-12.0%,14.6,16.4µM*,13µM*,-6.3%
Cc1cc2c(cc1S(=O)(=O)Nc1cccc(C(F)(F)F)c1)OCCN2C,·,·,?,-23.7%,·
COc1cc2c(cc1OC)C(COc1cc(C)cc(C)c1)N(C(=O)C(C)(C)C)CC2 (stereo not drawn),·,·,25.9µM*,?,·
CCC(Cc1ccccc1)NC(=O)c1csc2c1CCCCC2 (stereo not drawn),·,·,?,13µM*,·
Cc1nnc(SCc2nnc(-c3cccs3)o2)s1,8.1%,2.1,1.5%,21.3%,9.6%
COc1cccc(C2N(c3ccccc3)CCN2c2ccccc2)c1OC,28.5%,-6.6,-21.9%,-5.8%,25.2%
COc1ccc(OC)c(/C=C/c2[nH]c(=O)[nH]c(=O)c2[N+](=O)[O-])c1,-24.1%,-59.0*,1.8%,18.6%,?
O=c1c2oc3ccccc3c2n(Cc2cccc(F)c2)c(=O)n1Cc1ccc2c(c1)OCO2,·,·,?,-28.9%,·
COc1ccc(NC(=O)Nc2ccc(F)cc2)cn1,7.1%,-2.8,7.31µM*,16.4µM*,10.9%
O=C(COc1cccc2ccccc12)N1CCN(c2ccccc2)CC1,-8.6%,-9.8,?,?,-3.5%
COc1ccc(/C=N/NC(=O)CSc2ccccn2)cc1OC,13.2%,-6.8,5.7%,12.1%,-0.7%
CCc1ccccc1NC(=O)Cn1nc(-c2cc(C)ccc2C)c2c(c1=O)CCCC2,·,·,14.6µM*,?,·
O=C1CCCN1CCC1CCCCN1Cc1nc(-c2cnccn2)no1 (stereo not drawn),3.1%,9.9,1.2%,-7.2%,2.5%
O=c1c2ccccc2nnn1Cc1ccc2ccccc2c1,11.0%,-13.1,35.5%,14.5%,-24.5%
Cc1nc2nncn2c(NCc2ccc(Cl)cc2)c1C,·,·,0.82µM*,2.59µM*,·
